From PubChem
Most compounds without a hit are left out; they make up all but 3.7% or so of the library.
BoNT-F LC inh = BoNT F light chain protease inhibition; Multiplex microsphere protease cleavage assay, flow cytometry; inhibition, % at 10 µM; hit rate 0.22% among 360,000; in the data active = inhibition above about 35%, passing the limit was not always enough; inconclusive = no clear call, values can overlap the other calls; also: plate controls were buffer without enzyme for full effect and enzyme alone for no effect
Autofluor counter = flagged as autofluorescent in microsphere protease counterscreen; compound autofluorescence counterscreen, microsphere flow cytometry; stronger effect = higher value; fluorescence intensity (test concentration not listed); hit rate 3.1% among 360,000; in the data active = fluorescence intensity above about 16000; inconclusive = no clear call, values can overlap the other calls
MazF activator = increases E. coli MazEF RNase cleavage of RNA. FAM/BHQ RNA-DNA oligo cleavage fluorescence, 5 h. activation, % at 20 µM. hit rate 0.32% among 350,000; in the data active = activation above about 50%
Anthrax LF prot = blocks Bacillus anthracis lethal factor protease | multiplex microsphere protease cleavage assay, LF | inhibition, % at 10 µM | hit rate 0.12% among 360,000 | AID 588501; also: plate controls were buffer without enzyme for full effect and enzyme alone for no effect
Target sequence (P15917 whole entry, looked up): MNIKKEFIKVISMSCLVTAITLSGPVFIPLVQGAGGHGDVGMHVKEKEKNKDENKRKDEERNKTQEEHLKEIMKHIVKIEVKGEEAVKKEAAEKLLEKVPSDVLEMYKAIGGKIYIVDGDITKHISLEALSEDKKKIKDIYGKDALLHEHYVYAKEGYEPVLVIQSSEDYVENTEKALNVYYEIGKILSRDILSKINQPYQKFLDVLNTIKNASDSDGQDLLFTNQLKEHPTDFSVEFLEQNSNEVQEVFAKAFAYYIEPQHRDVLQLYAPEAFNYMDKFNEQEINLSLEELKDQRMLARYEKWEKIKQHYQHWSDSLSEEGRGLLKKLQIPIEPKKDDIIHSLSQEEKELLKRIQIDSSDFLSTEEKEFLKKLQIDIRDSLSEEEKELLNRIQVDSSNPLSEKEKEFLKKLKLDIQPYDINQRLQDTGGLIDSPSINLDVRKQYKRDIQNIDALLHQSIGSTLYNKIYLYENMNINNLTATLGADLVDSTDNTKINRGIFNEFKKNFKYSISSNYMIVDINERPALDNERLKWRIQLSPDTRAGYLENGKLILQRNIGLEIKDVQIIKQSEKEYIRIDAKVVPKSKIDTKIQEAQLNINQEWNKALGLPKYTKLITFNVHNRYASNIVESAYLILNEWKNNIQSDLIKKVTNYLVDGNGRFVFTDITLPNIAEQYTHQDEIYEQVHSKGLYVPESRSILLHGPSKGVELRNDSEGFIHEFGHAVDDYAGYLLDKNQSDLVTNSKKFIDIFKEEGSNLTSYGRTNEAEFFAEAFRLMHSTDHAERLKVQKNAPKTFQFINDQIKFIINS
BoNT A protease = blocks Botulinum neurotoxin A light chain protease; inhibition, % at 10 µM; multiplex microsphere protease substrate cleavage, flow cytometry; hit rate 0.17% among 360,000; also: plate controls were buffer without enzyme for full effect and enzyme alone for no effect
* hit, by the source's call. Rule as the data show it, unless noted: active = inhibition above about 30%; inconclusive = no clear call, values can overlap the other calls; inactive = below that.

How did CN(C)S(=O)(=O)c1ccc(C(=O)NCc2ccc3[nH]c4c(c3c2)CCCC4)cc1 do in these assays?
BoNT-F LC inh: -9.2; Autofluor counter: 5417; MazF activator: 4.2; Anthrax LF prot: -0.1; BoNT A protease: -0.3

Results for NC(=O)C1=C(N=C2CCCCC2)CCCC1 ?
BoNT-F LC inh: 8.6; Autofluor counter: 2896; MazF activator: 4.5; Anthrax LF prot: 2.4; BoNT A protease: -0.3

What do the screens show for `O=C(O)c1ccc(CS(=O)(=O)Cc2ccccc2F)o1`?
BoNT-F LC inh: -6.3; Autofluor counter: 8061; MazF activator: -2.1; Anthrax LF prot: -4.4; BoNT A protease: -0.8

What do the screens show for `CCOc1ccc(-c2nn(-c3ccccc3)cc2/C=C2\SC(=S)N(C3CCS(=O)(=O)C3)C2=O)cc1` (stereo unspecified)?
BoNT-F LC inh: 42.9*; Autofluor counter: 2755; MazF activator: -116.3; Anthrax LF prot: 28.8; BoNT A protease: 35.8*

Results for CCCc1cc(-c2n[nH]c(=S)n2-c2cccc(C)c2)cs1 ?
BoNT-F LC inh: 0.5; Autofluor counter: 4216; MazF activator: 11.2; Anthrax LF prot: -3.8; BoNT A protease: -0.9

Results for O=C(CNC(=O)c1ccccc1F)OC(C(=O)Nc1cc(C(F)(F)F)ccc1Cl)c1ccccc1 (stereo unspecified) ?
BoNT-F LC inh: 3.5; Autofluor counter: 22099*; MazF activator: 7.6; Anthrax LF prot: -0.3; BoNT A protease: 2.1

Results for COc1ccccc1C=NN=C(NN=Cc1ccccc1OC)NN=Cc1ccccc1OC ?
BoNT-F LC inh: -9.0; Autofluor counter: 3825; MazF activator: -17.1; Anthrax LF prot: -4.6; BoNT A protease: 0.0

What do the screens show for `FC(F)(F)c1cccc(N2CCN(CC3CC=CCC3)CC2)c1` (stereo unspecified)?
BoNT-F LC inh: -5.6; Autofluor counter: 3051; MazF activator: 0.1; Anthrax LF prot: -4.0; BoNT A protease: -0.9

Results for c1ccc2[nH]c(CSc3nccs3)nc2c1 ?
BoNT-F LC inh: 2.8; Autofluor counter: inconclusive; MazF activator: -5.7; Anthrax LF prot: inconclusive; BoNT A protease: 1.7

How did CC(NC(=O)C1CCCC1)c1ccccc1 (stereo unspecified) do in these assays?
BoNT-F LC inh: 16.7; Autofluor counter: 3146; MazF activator: 10.5; Anthrax LF prot: -6.5; BoNT A protease: -0.3

What do the screens show for `COc1ccc(-c2nnc(SCC(=O)NC3CCCCC3)n2N)cc1`?
BoNT-F LC inh: -8.3; Autofluor counter: 4381; MazF activator: 0.3; Anthrax LF prot: -2.0; BoNT A protease: 2.0

How did C=CCn1c(C)cc(C)c(C#N)c1=O do in these assays?
BoNT-F LC inh: 1.3; Autofluor counter: 22789*; MazF activator: 5.6; Anthrax LF prot: -4.9; BoNT A protease: 0.1

What do the screens show for `CC(=O)Nc1ccc(S(=O)(=O)NCc2ccc3[nH]c(C)cc3c2)cc1`?
BoNT-F LC inh: -87.9; Autofluor counter: 3018; MazF activator: 1.5; Anthrax LF prot: -39.2; BoNT A protease: 52.6*

What do the screens show for `Cc1ccc(NC(=S)N/N=C/c2ccc([N+](=O)[O-])s2)cc1`?
BoNT-F LC inh: -2.3; Autofluor counter: 2722; MazF activator: 12.9; Anthrax LF prot: 27.0; BoNT A protease: 47.3*

What do the screens show for `COc1ccccc1CNC(=O)Nc1nc(C(N)Cc2ccc(Cl)cc2)cs1` (stereo unspecified)?
BoNT-F LC inh: -19.0; Autofluor counter: 3726; Anthrax LF prot: -2.9; BoNT A protease: -0.7

How did COc1ccc(NC(=O)CN2CCC(C)CC2)cc1 do in these assays?
BoNT-F LC inh: -7.0; Autofluor counter: 17348*; MazF activator: -1.8; Anthrax LF prot: -4.4; BoNT A protease: -5.2

What do the screens show for `O=C(Nc1ccc(Cl)cc1)N1CCCC1`?
BoNT-F LC inh: -2.7; Autofluor counter: 22686*; MazF activator: -5.7; Anthrax LF prot: -6.8; BoNT A protease: -0.2

How did O=[N+]([O-])c1ccc(Cl)c(CN2CCCCCC2)c1 do in these assays?
BoNT-F LC inh: 31.2; Autofluor counter: 3067; MazF activator: 6.2; Anthrax LF prot: -4.7; BoNT A protease: 5.6

How did c1ccc(SCc2nc3ccccc3[nH]2)cc1 do in these assays?
BoNT-F LC inh: -9.9; Autofluor counter: 24904*; MazF activator: 2.5; Anthrax LF prot: 0.9; BoNT A protease: -6.9
